Source: PubChem
Compounds with a hit are over-represented: about 1.3% of the library has one in this group of screens.
Mtb UGM inh = M. tuberculosis UGM enzyme inhibitors, primary screen, biochemical, fluorescence polarization, single point; purified UGM, fluorescence polarization probe displacement; inhibition, % at 10 µM; 0.06% of 320,000 active; in the data active = inhibition above about 10%, passing the limit was not always enough
Target sequence (P9WIQ1 whole entry, looked up): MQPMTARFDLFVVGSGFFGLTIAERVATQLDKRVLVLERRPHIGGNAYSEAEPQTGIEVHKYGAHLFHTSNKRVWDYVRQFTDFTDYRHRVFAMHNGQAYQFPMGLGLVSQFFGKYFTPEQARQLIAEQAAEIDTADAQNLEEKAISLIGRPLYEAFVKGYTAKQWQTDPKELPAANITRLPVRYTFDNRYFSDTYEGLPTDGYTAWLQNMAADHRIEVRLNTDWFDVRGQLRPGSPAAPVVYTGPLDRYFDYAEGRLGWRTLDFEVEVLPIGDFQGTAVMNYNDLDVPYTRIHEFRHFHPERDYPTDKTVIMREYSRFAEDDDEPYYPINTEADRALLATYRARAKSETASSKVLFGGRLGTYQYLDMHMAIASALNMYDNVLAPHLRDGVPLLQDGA
RecA intein inh = Mtb RecA intein splicing inhibitors, primary screen, biochemical, fluorescence, HTS. cell-free RecA intein splicing. inhibition, % (no concentration beside the values). 0.75% of 290,000 active. AID 2221, 2009; in the data active = inhibition above about 30%
BJeLR lethal = MLPCN primary cell-based screen for lethality selective to Ras in HRASV12 cells | BJeLR (HRASV12) viability, CellTiter-Glo ATP luminescence, 48 h | inhibition, % (concentration not given with the values) | 0.17% of 300,000 active; in the data active = inhibition above about 50%
FadD28 FP inh = inhibitors of FadD28 bisubstrate probe binding, primary screen, biochemical, fluorescence polarization, single point; Mycobacterium tuberculosis FadD28 fatty-acid-AMP ligase; inhibition, % at 12.5 µM; 0.22% of 360,000 active; AID 588549, 2011; in the data active = inhibition above about 8.5%, passing the limit was not always enough
PrP UTR inh = inhibition of PrP 5' UTR reporter expression; cell-based PrP 5' UTR mRNA reporter, plate reader; inhibition, % (no concentration beside the values); 0.35% of 340,000 active; in the data active = inhibition above about 52%
Rv3671c protease = Rv3671c serine protease inhibitors, primary screen, biochemical, fluorescence polarization, M. tuberculosis H37Rv | P9WHR9 | inhibition, % at 5.96 µM | 0.048% of 320,000 active | AID 2606, 2010; in the data active = inhibition above about 38%;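 also: extracellular domain of Rv3671c used as enzyme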
PrP UTR cherry = prion 5' UTR mRNA inhibition, cherry-pick retest; shares compounds with PrP UTR inh; cell-based prion protein 5' UTR reporter, plate reader; inhibition, % at 2.5 µM; 48% of 1,100 active; AID 504592, 2011; in the data active = inhibition above about 54%
Large screens that a line does not name were inactive (follow-up assays come after a bar, where shown); ! = a repeat was not active.

CC(=O)OC1(C)CC(C)C(=O)C(C(O)CC2CC(=O)NC(=O)C2)C1 (configuration not stated)	PrP UTR inh 63 (no result: Mtb UGM inh, RecA intein inh, BJeLR lethal, Rv3671c protease) | PrP UTR cherry 96
Cc1nn(-c2ccccc2Cl)c(Cl)c1/C=N/Nc1nc2ccccc2s1	PrP UTR inh 87 | PrP UTR cherry 81
COc1ccc(-n2c(Cc3cc(=O)[nH]c(=O)[nH]3)nnc2SCC(=O)NC2CCCC2)cc1	PrP UTR inh 61 | PrP UTR cherry inactive
COc1ccc([C@@]23Oc4cc(OC)cc(OC)c4[C@]2(O)[C@H](O)[C@H](C(=O)N(C)C)[C@H]3c2ccccc2)cc1	PrP UTR inh 79 (no result: Mtb UGM inh, RecA intein inh, BJeLR lethal, Rv3671c protease) | PrP UTR cherry 85
O=C1OCC2=C1C(c1ccc(F)cc1)c1cc3c(cc1N2)OCCO3 (configuration not stated)	PrP UTR inh 54 (no result: Mtb UGM inh, RecA intein inh, BJeLR lethal, Rv3671c protease) | PrP UTR cherry 88
CCCCn1cnc2c(SCc3ccc(Br)cc3)nc(N)nc21	none (no result: Mtb UGM inh, RecA intein inh, BJeLR lethal, Rv3671c protease)
COc1ccc(C(CNC(=O)C(CCSC)NC(=O)c2ccccc2Cl)N2CCCCC2)cc1 (configuration not stated)	PrP UTR inh 72 (no result: RecA intein inh, BJeLR lethal) | PrP UTR cherry inactive
CCOC(=O)C1=C(C)N=c2sc(=Cc3cc(Cl)c(OCC(=O)O)c(Cl)c3)c(=O)n2C1c1cccc(OC)c1 (configuration not stated)	none (no result: Mtb UGM inh, RecA intein inh, BJeLR lethal, PrP UTR inh, Rv3671c protease)
CCc1ccc(NC(=O)c2ccc(OC)c([N+](=O)[O-])c2)cc1	none
COc1cc(/C=C2\COC/C(=C\c3cc(OC)c(OC)c(OC)c3)C2=O)cc(OC)c1OC	PrP UTR inh 89 (no result: Mtb UGM inh, Rv3671c protease) | PrP UTR cherry 97
CCC[C@H]1CN(c2ccccc2)C(=O)[C@@H]1CC(=O)Nc1ccc(Br)cc1	none (no result: Mtb UGM inh, RecA intein inh, BJeLR lethal, PrP UTR inh, Rv3671c protease)
O=C(NC(C(=O)c1ccccc1)c1ccccc1)c1ccccc1 (configuration not stated)	none (no result: Mtb UGM inh, RecA intein inh, BJeLR lethal, Rv3671c protease)
CCOc1cccc(N2C(=O)/C(=C/c3ccco3)C(=O)NC2=S)c1	none
O=C(O)c1ccc(N/N=C/c2ccc3nccnc3c2)cc1	PrP UTR inh 84 | PrP UTR cherry 85
NC(=S)NN=Cc1nccc2ccccc12	PrP UTR inh 79 (no result: Mtb UGM inh, RecA intein inh, BJeLR lethal, Rv3671c protease) | PrP UTR cherry 71
COc1ccccc1N1CCN(S(=O)(=O)CCNC(=O)C(C)Oc2ccccc2)CC1 (configuration not stated)	none (no result: Mtb UGM inh, RecA intein inh, BJeLR lethal, PrP UTR inh, Rv3671c protease)
COc1ccc(NC(=O)CN2C(=O)NC(CC(C)C)C2=O)cc1S(=O)(=O)N1CCOCC1 (configuration not stated)	none (no result: RecA intein inh, BJeLR lethal)
CC(=O)Nc1cc(-c2cccc(C(=O)N(C)C)c2)cn2c(-c3ccc(C(C)=O)cc3)cnc12	none (no result: Mtb UGM inh, RecA intein inh, BJeLR lethal, PrP UTR inh, Rv3671c protease)
Cc1c(C)c(C)c(CN2CCCC2)c(C)c1C	none
COc1ccc(C2=Nn3c(nnc3-c3ccccc3OC)SC2)cc1OC1CCOC1 (configuration not stated)	PrP UTR inh 81 (no result: RecA intein inh, BJeLR lethal) | PrP UTR cherry 83
Cn1c(NC2CCCCC2)cc(=O)n(C)c1=O	none
C[C@@H]1O[C@@H](O[C@H]2C[C@@H](O)[C@]3(CO)[C@H]4[C@H](O)C[C@]5(C)[C@@H](C6COC(=O)C6)CC[C@]5(O)[C@@H]4CC[C@]3(O)C2)[C@H](O)[C@H](O)[C@H]1O (some centres not stated)	BJeLR lethal 71, PrP UTR inh 59 | PrP UTR cherry 70
Nc1cc(=O)[nH]c(SCCSc2cc(Cl)ccc2Cl)n1	PrP UTR inh 58 (no result: FadD28 FP inh) | PrP UTR cherry inactive
CCNC(=O)N(C)c1c(CC)nc2ccc(C(=O)N3CCN(S(=O)(=O)CC)CC3)cn12	none (no result: Mtb UGM inh, RecA intein inh, BJeLR lethal, PrP UTR inh, Rv3671c protease)
CC(C)CCCCCCCCCCCCC(=O)NCC(=O)NC1C(O)C(O)C(Nc2ncnc3nc[nH]c23)OC1C(O)CO (configuration not stated)	PrP UTR inh 89 (no result: Mtb UGM inh, RecA intein inh, BJeLR lethal, Rv3671c protease) | PrP UTR cherry 86
Cc1ccc(C(=O)N/N=C/c2ccc([N+](=O)[O-])s2)cc1	PrP UTR inh 75 | PrP UTR cherry 77
O=[N+]([O-])c1ccc2c(c1N1CCCCC1)=NC1(CCCCC1)[N+]=2[O-]	none
CCCNS(=O)(=O)c1cccc(C(=O)OCc2cc(=O)oc3cc(OC)ccc23)c1	PrP UTR inh 57 | PrP UTR cherry 69
O=C(CNCc1ccco1)Nc1ccc(N2CCCCCC2)cc1	PrP UTR inh 83 | PrP UTR cherry inactive
CC1=CC2OC3CC4OC(=O)C=CC=CC(C(C)O)OCC(O)C(C)CC(=O)OCC2(CC1O)C4(C)C31CO1 (configuration not stated)	PrP UTR inh 95 (no result: Mtb UGM inh, RecA intein inh, BJeLR lethal, Rv3671c protease) | PrP UTR cherry 95
CCc1nc2ccc(C(=O)Nc3ccc(C(=O)N(C)C)cc3)cn2c1N(C)CCCc1ccccc1	none (no result: Mtb UGM inh, RecA intein inh, BJeLR lethal, PrP UTR inh, Rv3671c protease)
COc1ccc(/C=C2\SC(=S)N(CCCC(=O)NNC(=O)c3ccccc3O)C2=O)cc1	PrP UTR inh 60 | PrP UTR cherry 74
CC(C)=CC(=O)OCC(=O)NC1CCCc2ccccc21 (configuration not stated)	none (no result: RecA intein inh)
CC1OC(OC2CC(O)C3(CO)C4C(O)CC5(C)C(C6=CC(=O)OC6)CCC5(O)C4CCC3(O)C2)C(O)C(O)C1O (configuration not stated)	PrP UTR inh 91 (no result: Mtb UGM inh, RecA intein inh, BJeLR lethal, Rv3671c protease) | PrP UTR cherry 93
CCN(CC)S(=O)(=O)c1ccc(N/N=C/c2cc(OC)c(OC)cc2OC)nc1	none
CC(N)c1csc(Nc2ncccn2)n1 (configuration not stated)	none (no result: Mtb UGM inh, RecA intein inh, BJeLR lethal, PrP UTR inh, Rv3671c protease)
c1nc(CCO[C@H]2CCCCO2)cc2cc3c(cc12)OCO3	PrP UTR inh 63 (no result: RecA intein inh, BJeLR lethal) | PrP UTR cherry inactive
O=C(Nc1ccc(Cl)cn1)c1cc2ccccc2o1	none
CC1(C(=O)NS(=O)(=O)c2cccc(C#N)c2)CCN1C(=O)C1(c2ccccc2)CC1 (configuration not stated)	none (no result: Mtb UGM inh, RecA intein inh, BJeLR lethal, PrP UTR inh, Rv3671c protease)
COCCn1c(C)cc(C(=O)COC(=O)c2cccc(O)c2)c1C	PrP UTR inh 83 | PrP UTR cherry 79
COc1ccc2c(c1)/C(=C/c1cc(OC)c(OC)c(OC)c1)C(=O)N2	PrP UTR inh 64 (no result: Mtb UGM inh, RecA intein inh, BJeLR lethal, Rv3671c protease) | PrP UTR cherry 73
COc1ccc(OC)c(-c2nnc3n2N=C(c2ccc(OC)c(OCC4CC4)c2)CS3)c1	PrP UTR inh 67 (no result: RecA intein inh, BJeLR lethal) | PrP UTR cherry 93
CC(=O)NC(Cc1ccccc1)C(=O)OCC(=O)c1ccc(Br)cc1 (configuration not stated)	none
CCOC(=O)C1CCN(C(=O)C2CCN(S(=O)(=O)c3cccc4nsnc34)CC2)CC1	none
Cc1cc(C2CCCCC2)n(O)c(=O)c1	PrP UTR inh 69 (no result: RecA intein inh, BJeLR lethal) | PrP UTR cherry inactive
O=C(CCC1CCCN(C(=O)c2cc3ccccc3o2)C1)NCc1ccc(F)c(F)c1 (configuration not stated)	none
Nc1nc2ncc(CNc3ccc(C(=O)N[C@@H](CCC(=O)O)C(=O)O)cc3)nc2c(=O)[nH]1	none
CC(C(=O)N(C)C1CCS(=O)(=O)C1)N1C(=O)/C(=C/c2ccco2)SC1=S (configuration not stated)	none
COc1ccc(C2CC(c3cccs3)=NN2C(=O)c2ccccc2)cc1OC (configuration not stated)	none
Cc1cccc(C)c1OCc1n[nH]c(=S)o1	PrP UTR inh 73 | PrP UTR cherry inactive
CCC(=O)Oc1ccc(C(CC)C(CC)c2ccc(OC(=O)CC)cc2)cc1 (configuration not stated)	PrP UTR inh 58 (no result: Mtb UGM inh) | PrP UTR cherry inactive
CC(=O)OC(C)(C)/C=C/C(=O)C(C)(O)C1C(O)CC2(C)C3CC=C4C(CC(O)C(=O)C4(C)C)C3(C)C(=O)CC12C (configuration not stated)	PrP UTR inh 80 (no result: Mtb UGM inh, RecA intein inh, BJeLR lethal, Rv3671c protease) | PrP UTR cherry 90
CCC(C)[C@H](N)C(=O)N[C@H]1CCC2C3CC=C4C[C@@H](O)CC[C@]4(C)C3CC[C@@]21C (some centres not stated)	none (no result: Mtb UGM inh, RecA intein inh, BJeLR lethal, PrP UTR inh, Rv3671c protease)
COc1ccc(CCc2cc(OC)c(OC)c(OC)c2)cc1	PrP UTR inh 57 (no result: Mtb UGM inh, RecA intein inh, BJeLR lethal, Rv3671c protease) | PrP UTR cherry 88
CC(=O)OC1CC(OC2C(O)CC(OC3C(O)CC(OC4CCC5(C)C(CCC6C5CCC5(C)C(C7=CC(=O)OC7)CCC65O)C4)OC3C)OC2C)OC(C)C1OC1OC(CO)C(O)C(O)C1O (configuration not stated)	PrP UTR inh 96 (no result: Mtb UGM inh, RecA intein inh, BJeLR lethal, Rv3671c protease) | PrP UTR cherry 90
